Source: PubChem BioAssay
Most compounds without a hit are left out; they make up all but 2.4% or so of the library.
D2 antag: HTS Assay for Allosteric Antagonists of the Human D2 Dopamine Receptor: Primary Screen for Antagonists | 340,000 tested, 2% active | inhibition, % at 10 µM | HEK293 TREx D2 cells, calcium flux, dopamine EC80 | D(2) dopamine receptor (Homo sapiens), P14416; in the data active means inhibition above about 30%; inactive means below that, where a call was filed; further: 0% is about no effect
Target sequence (P14416 whole entry, looked up): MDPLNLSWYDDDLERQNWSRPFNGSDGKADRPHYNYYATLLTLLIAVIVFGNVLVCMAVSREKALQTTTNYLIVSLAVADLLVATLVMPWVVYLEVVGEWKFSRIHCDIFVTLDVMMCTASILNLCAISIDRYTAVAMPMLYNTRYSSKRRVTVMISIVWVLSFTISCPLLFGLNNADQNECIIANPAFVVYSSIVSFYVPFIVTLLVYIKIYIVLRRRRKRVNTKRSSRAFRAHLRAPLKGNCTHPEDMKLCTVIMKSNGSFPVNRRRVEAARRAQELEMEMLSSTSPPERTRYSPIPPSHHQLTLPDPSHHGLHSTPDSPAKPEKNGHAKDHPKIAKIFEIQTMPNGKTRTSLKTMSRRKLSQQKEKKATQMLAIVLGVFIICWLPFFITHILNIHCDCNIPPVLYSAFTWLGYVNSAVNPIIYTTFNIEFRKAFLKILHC
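In this primary screen, negative modulation is detected by tracking calcium flux after an EC80 dopamine challenge in inducible HEK293 T-REx D2 cells preexposed to test compound for 180 s.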
D2 PAM-1: HTS Assay for Positive Allosteric Modulators of the Human D2 Dopamine Receptor: Primary Screen for Potentiators. 340,000 tested, 0.34% active. D(2) dopamine receptor (Homo sapiens), P14416. potentiation, % at 10 µM. HEK293 T-REx D2, calcium flux, EC20 dopamine potentiation;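 active means potentiation over 3 SD above the plate norm, cut at about 30% in these data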; further: 0% is about no effect
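Cells plated with tetracycline inducer and held overnight at 30 C; calcium dye loaded 30–90 min at room temperature; baseline taken, compound added and read 180 s; EC20 dopamine then added and read 180 s.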
D2 ag-1: HTS Assay for Allosteric Agonists of the Human D2 Dopamine Receptor: Primary Screen for Agonists. HEK293 T-REx D2 cells, calcium flux agonist mode. activation, % at 2 µM. 340,000 tested, 0.53% active;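 active means activation over 3 SD above normal in the single-dose calcium agonist read, cut at about 30% in these data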; further: 0% is about no effect
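HEK293 Trex D2 cells, tetracycline-induced, o/n 30 C 5% CO2; no-wash Ca dye, RT 30–90 min; 10-cycle baseline, 23 nl cpd added, kinetic Ca read 180 s; agonist hits = positive Ca response.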
D2 PAM-2: Beta-Arrestin HTS for Positive Allosteric Modulators of the Human D2 Dopamine Receptor: Potentiators; 360,000 tested, 0.23% active; DiscoveRx D2 beta-arrestin cells, luminescence, 90 min; 100% = 57 uM dopamine signal; D(2) dopamine receptor (Homo sapiens), P14416; potentiation, % (no concentration beside the values); AID 624464, 2012; in the data active means potentiation above about 50%
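PathHunter beta-arrestin assay in DiscoveRx D2 cells. Compounds were added with an EC20 of dopamine (50 nM final) for 90 min at 37 deg C. Luminescence was read 1 h after detection reagent, with 57 uM dopamine as the EC100 control.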
D2 ag-2: Beta-Arrestin HTS for Positive Allosteric Modulators of the Human D2 Dopamine Receptor: Agonists. D(2) dopamine receptor (Homo sapiens), P14416. DiscoveRx PathHunter D2 beta-arrestin, luminescence, 90 min; 100% = 57 uM dopamine signal. activation, % (test concentration not listed). 360,000 tested, 0.084% active; in the data active means activation above about 40%
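Agonist mode: compounds alone added to overnight-plated D2 PathHunter cells for 90 min at 37 C, with 57 uM final dopamine (EC100) defining full response. Beta-arrestin recruitment detected by chemiluminescent reagent, read after 1 h at ambient temperature.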
Starred values were filed as active, the others as inactive; . = no result shown.

SMILES	D2 antag	D2 PAM-1	D2 ag-1	D2 PAM-2	D2 ag-2
CC(=O)Nc1nonc1-c1nnc(SCc2cccc(Br)c2)n1C	.	13	-2	.	.
COc1ccccc1CNc1ccc(-c2nc(C)no2)cc1[N+](=O)[O-]	.	.	1	.	.
Cc1ccccc1NC(=O)Cn1c(=O)n(Cc2ccco2)c(=O)c2cccnc21	.	-3	.	.	.
CC(C)(C)OC(=O)N1CCN(C(=O)c2[nH]cnc2C(=O)Nc2ccc(Cl)cc2)CC1	.	.	.	-24	-1
CCN1CCN(CCCNC(=O)c2cc3c(s2)-c2c(C)cccc2OC3)CC1	.	-20	1	.	.
N#CC1=C(N)N2C(=C(C#N)C1c1cccc(Br)c1)Nc1ccccc12 (stereo not drawn)	39*	-7	11	5	5
COc1ccc(NC(=O)CCOc2ccccc2)c(OC)c1	36*	8	-1	18	-3
N#Cc1c(SCc2ccccc2)sc(C(=O)c2ccccc2)c1N	65*	-12	0	-1	-2
CCCOc1ccc(-c2cccc(NS(=O)(=O)c3ccc(CC)cc3)c2)nn1	.	0	-1	.	.
COc1ccc(NC(=S)N(CCCN2CCOCC2)C(C)c2cc3cccc(OC)c3o2)cc1 (stereo not drawn)	35*	-18	0	-15	-1
O=C(N/N=C/C(Br)=C/c1ccccc1)c1ccncc1	12	-1	0	-25	-1
CC1(C)CC(=O)C2=C(C1)N(c1ccc(F)cc1)C(=O)NC2(C(F)(F)F)C(F)(F)F	8	-19	-1	8	-1
COCCOc1ccc(C(F)(F)F)cc1NC(=O)c1ccc(C(F)(F)F)cc1	59*	7	1	-18	0
CCN1CCc2c(sc(N)c2C(N)=O)C1	38*	10	1	15	-2
N#CCc1c(C#N)c(N)nc(N2CCN(Cc3ccc4c(c3)OCO4)CC2)c1C#N	18	-35	2	-28	-1
CN1C(=O)N(CC(=O)N2CCN(c3ncccn3)CC2)C(=O)C12CCCCC2	12	-15	0	-32	-4
CC(C)c1ccc(NC(=O)c2ccc(=O)n(Cc3ccccc3)c2)cc1	.	1	0	.	.
CN1CCN(S(=O)(=O)c2ccc(Oc3ccc(F)cc3Br)nc2)CC1	5	10	2	-1	-1
COc1ccccc1NC(=O)CSc1ccc(-c2ccccn2)nn1	14	-4	-1	4	-3
CN(C)C=NC(=O)c1cc(C(=O)c2ccccc2Cl)c[nH]1	46*	-4	0	3	-1
CCSc1nnc(-c2sc3nnc(-c4ccccc4)c(-c4ccccc4)c3c2N)o1	-27	-2	39*	-14	-4
COc1ccc(NS(=O)(=O)c2cccc(C(=O)NCC(c3ccco3)N(C)C)c2)cc1 (stereo not drawn)	37*	-13	0	-40	0
O=C(c1ccc2c(c1)N(Cc1ccc(Cl)cc1)C(=O)c1ccccc1S2(=O)=O)N1CCCCCC1	.	-1	1	.	.
O=C(Nc1ccc2c(c1)OCO2)c1cc(-c2ccccc2Cl)on1	37*	-33	0	-12	0
Cc1cccc(CSc2ncc(Cl)c(C(=O)Nc3sc4c(c3C#N)CCCC4)n2)c1	.	7	0	.	.
SMILES	D2 antag	D2 PAM-1	D2 ag-1	D2 PAM-2	D2 ag-2
O=C(Nc1cccnc1Cl)c1cc(-c2ccc(F)cc2)on1	-3	34*	0	-7	-2
CCCS(=O)(=O)NC(=O)C1(C)CCN(C(=O)COc2ccc(Cl)cc2Cl)C1 (stereo not drawn)	.	.	.	60*	14
CC(C)=C(C#N)c1nc2ccccc2s1	-24	-3	1	-1	-4
CC(C)/C=C1\CC/C(=C\c2ccc(N(C)C)cc2)C1=O	27	-7	92*	-4	-4
O=c1[nH]c(/C=C/c2ccc3c(c2)OCO3)c([N+](=O)[O-])c(=O)[nH]1	-3	-8	3	.	.
NC(N)=NCc1cccc(I)c1	34*	-5	1	-17	5
COc1ccc(/C(N)=N/OC(=O)c2ccc(C)c([N+](=O)[O-])c2)cc1OC	-4	5	-1	2	-1
CN(C)c1ccc(N/C=C/C(=O)C(C)(C)C)cc1	-7	-6	0	66*	9
CSc1ccc(CCNC(=O)CCCn2c(=O)c3cccn3c3ccccc32)cc1	.	-12	-1	.	.
COc1cccc(Cn2c(C)c(CNCc3ccccc3Cl)c(C(=O)O)c2C)c1	.	-6	0	.	.
COc1ccc(N(Cc2cccs2)C(=O)Nc2ccccc2)cc1	.	-17	.	.	.
CC(=O)OCCn1c2nc(=O)[nH]c(=O)c-2nc2cc(C)c(C)cc21	29	9	112*	-3	-2
COc1ccc(OC)c(NC(=O)c2csnn2)c1	.	11	1	.	.
CCN(CC)S(=O)(=O)c1cccc(NC(=O)COC(=O)c2ccc(Br)o2)c1	3	21	0	-13	1
Cc1ccc(Cn2c(=O)n(CCCCC(=O)NCCc3ccc(Cl)cc3)c(=O)c3ccccc32)cc1	.	5	3	.	.
CC1CC(C)CN(CCOCCSc2ccccc2)C1 (stereo not drawn)	65*	-21	-1	-30	-3
CCOC(=O)c1sc2ccccc2c1S(=O)(=O)Nc1ccc(CC)cc1	.	0	0	.	.
CCCN1CCN(CCNC(=O)Nc2ccccc2Cl)CC1	4	5	-1	-15	2
O=C(CCS(=O)(=O)c1cccc2nsnc12)N1CCN(C(=O)c2ccco2)CC1	11	-6	0	-10	-7
